Holding throughout (assay): NCI-60 one-dose screen, 48 h (100 = growth as untreated, 0 = no growth, -100 = all killed)
One experiment deals with SN12C renal. The following applies: 10 µM unless noted.
The next experiment relates to UO-31 renal. The following applies: 10 µM unless noted.
The next experiment relates to TK-10 renal. The settings on record: 10 µM unless noted.
In a further experiment the test system is ACHN renal. The settings on record: 10 µM unless noted.
Another experiment deals with CAKI-1 renal. The following applies: 10 µM unless noted.
The next experiment deals with A498 renal. The following applies: 10 µM unless noted.
In the next experiment the test system is CCRF-CEM leukemia. The following applies: 10 µM unless noted.
Another experiment deals with MOLT-4 leukemia. The settings on record: 10 µM unless noted.
The next experiment has as its system SR leukemia. The following applies: 10 µM unless noted.
A further experiment deals with RPMI-8226 leukemia. The settings on record: 10 µM unless noted.
The subject of the next experiment is OVCAR-8 ovarian. The settings on record: 10 µM unless noted.
In a further experiment the test system is OVCAR-5 ovarian. The following applies: 10 µM unless noted.
The test system of the next experiment is OVCAR-4 ovarian. The following applies: 10 µM unless noted.
The test system of the next experiment is SK-OV-3 ovarian. The settings on record: 10 µM unless noted.
For another experiment, the system named is IGROV1 ovarian. The following applies: 10 µM unless noted.
Another experiment has as its system OVCAR-3 ovarian. The settings on record: 10 µM unless noted.
The next experiment has as its system HS 578T breast. The following applies: 10 µM.
A further experiment concerns NCI/ADR-RES ovarian. The settings on record: 10 µM unless noted.

This is part of a sample that, as a whole, favours compounds with a hit. Of some 83,000 tested, about 20% had one in any assay.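 Note: values are percent growth. 100 is the growth of untreated cells, values between 100 and 0 indicate rising inhibition; between -100 and 0 indicates cell death.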 A number with no mark means an inactive call. Active and inactive are the calls of the source. The calls were made as follows: active = growth percent below 10; inactive = the rest.

Regarding `COc1ccc(C(=O)/C=C/c2cn(-c3ccccc3)nc2-c2cccc(Nc3ccnc4cc(Cl)ccc34)c2)cc1`, the growth in the experiment on SN12C renal is 89.8%; in the experiment with UO-31 renal it was 86.6%; in the experiment on TK-10 renal it was 120%; in the experiment with ACHN renal, 103%; in the experiment with CAKI-1 renal, 94.3%; in the experiment on A498 renal, 94.8%. For the same molecule, the growth was 48.3% in the experiment on CCRF-CEM leukemia; 104% in the experiment on MOLT-4 leukemia; 8.4% (active) in the experiment on SR leukemia; 66.7% with RPMI-8226 leukemia; 91.1% in the experiment with OVCAR-8 ovarian; 111% with OVCAR-5 ovarian. Also, the growth is 115% in the experiment on OVCAR-4 ovarian; 118% in the experiment with SK-OV-3 ovarian; 105% in the experiment with IGROV1 ovarian; 110% in the experiment with OVCAR-3 ovarian; 88.8% with HS 578T breast.
On to `COc1ccc(-c2nc(-c3ccccc3OCc3ccccc3OC)nc(C)c2C(C)=O)cc1`, for which the growth with SN12C renal was 85.1%; in the experiment with UO-31 renal it was 64.3%; in the experiment on TK-10 renal, 103%; in the experiment on ACHN renal, 87%; in the experiment on CAKI-1 renal, 73.3%; in the experiment on A498 renal it was 79.1%. The growth in the experiment on CCRF-CEM leukemia was 73.1%; in the experiment with MOLT-4 leukemia, 62.4%; with SR leukemia it was 78.8%; in the experiment on RPMI-8226 leukemia it was 73%; in the experiment on OVCAR-8 ovarian, 86.9%; in the experiment on OVCAR-5 ovarian, 94.1%. Besides, the growth in the experiment with OVCAR-4 ovarian is 94.9%; in the experiment with SK-OV-3 ovarian it was 96.1%; in the experiment with IGROV1 ovarian, 89.7%; with OVCAR-3 ovarian it was 102%; with HS 578T breast, 72.8%; in the experiment on NCI/ADR-RES ovarian it was 83.7%.
As to `Cc1ccc(-c2nc3ccccc3c(=O)n2/N=C/c2cccc3ccccc23)cc1`, the growth in the experiment on SN12C renal was 82.3%; in the experiment with UO-31 renal, 48.3%; in the experiment on TK-10 renal it was 101%; with ACHN renal, 80.7%; in the experiment with CAKI-1 renal, 54.4%; in the experiment with A498 renal, 109%. Further, the growth is 55.2% in the experiment with CCRF-CEM leukemia; 55.9% with MOLT-4 leukemia; 49.8% in the experiment with SR leukemia; 73.6% in the experiment with RPMI-8226 leukemia; 84.2% with OVCAR-8 ovarian; 102% in the experiment with OVCAR-5 ovarian. Besides, the growth in the experiment with OVCAR-4 ovarian is 76.2%; with SK-OV-3 ovarian, 76.4%; in the experiment on IGROV1 ovarian, 50.1%; in the experiment on OVCAR-3 ovarian, 71.6%; in the experiment on HS 578T breast, 100%; in the experiment with NCI/ADR-RES ovarian, 78.6%.
Regarding `CCOC(=O)c1ccccc1SC(C[N+](=O)[O-])c1ccccc1` (stereo not drawn), the growth with SN12C renal is 93.4%; in the experiment on UO-31 renal, 99.4%; in the experiment on TK-10 renal, 92.9%; with ACHN renal, 88.7%; in the experiment on CAKI-1 renal it was 92.5%; with A498 renal it was 87%. The growth was 65.5% with CCRF-CEM leukemia; 94.3% with MOLT-4 leukemia; 38.2% in the experiment with SR leukemia; -41.5% (active) in the experiment with RPMI-8226 leukemia; 85.8% with OVCAR-8 ovarian; 100% in the experiment with OVCAR-5 ovarian. The growth in the experiment with OVCAR-4 ovarian is 89.1%; in the experiment with SK-OV-3 ovarian it was 117%; in the experiment on IGROV1 ovarian, 72.1%; in the experiment on OVCAR-3 ovarian it was 104%; in the experiment with HS 578T breast, 104%; with NCI/ADR-RES ovarian it was 112%.
On to `Cc1ccc(S(=O)(=O)NC(CCC(=O)Nc2ccc(Cl)cc2)C(=O)Nc2ccc(Cl)cc2)cc1` (stereo not drawn), for which the growth is 39.8% in the experiment with SN12C renal; 38.2% in the experiment with UO-31 renal; 25.7% with TK-10 renal; 30% in the experiment with ACHN renal; 41.9% in the experiment on CAKI-1 renal; -0.58% (active) with A498 renal. The growth was 4.45% (active) with CCRF-CEM leukemia; 10.7% in the experiment with MOLT-4 leukemia; -18.2% (active) with SR leukemia; 13.5% in the experiment on RPMI-8226 leukemia; 39.2% with OVCAR-8 ovarian; 67.8% in the experiment on OVCAR-5 ovarian. For the same molecule, the growth in the experiment with OVCAR-4 ovarian was 26.3%; in the experiment on SK-OV-3 ovarian, 26.2%; in the experiment on IGROV1 ovarian, 34.6%; with OVCAR-3 ovarian, 7.96% (active); in the experiment on HS 578T breast, 29.8%; in the experiment with NCI/ADR-RES ovarian, 39.6%.
Consider `Cc1cc(Cl)c2ccc(N(C)C)cc2n1`, for which the growth in the experiment on SN12C renal is 98%; with UO-31 renal it was 84.4%; with TK-10 renal, 109%; in the experiment on ACHN renal, 97.6%; with CAKI-1 renal it was 93%; with A498 renal, 92.6%. Further, the growth was 95.9% in the experiment with CCRF-CEM leukemia; 84.7% with MOLT-4 leukemia; 87.3% in the experiment on SR leukemia; 97% with RPMI-8226 leukemia; 102% with OVCAR-8 ovarian; 105% in the experiment with OVCAR-5 ovarian. The growth was 105% in the experiment on OVCAR-4 ovarian; 97.4% with SK-OV-3 ovarian; 106% with IGROV1 ovarian; 104% in the experiment on OVCAR-3 ovarian; 96.9% with HS 578T breast; 104% in the experiment on NCI/ADR-RES ovarian.
`CC(C)CC(NC(=O)OCC1c2ccccc2-c2ccccc21)C(=O)O` (stereo not drawn): the growth was 104% in the experiment on SN12C renal; 94.2% with UO-31 renal; 109% in the experiment on TK-10 renal; 112% in the experiment on ACHN renal; 86.6% in the experiment with CAKI-1 renal; 95% in the experiment with A498 renal. The growth with CCRF-CEM leukemia is 98.7%; in the experiment with MOLT-4 leukemia it was 96.2%; in the experiment on SR leukemia, 93.7%; in the experiment with RPMI-8226 leukemia it was 101%; in the experiment with OVCAR-8 ovarian, 122%; in the experiment with OVCAR-5 ovarian it was 101%. Also, the growth with OVCAR-4 ovarian is 102%; in the experiment on SK-OV-3 ovarian, 95%; in the experiment with IGROV1 ovarian, 91%; in the experiment on OVCAR-3 ovarian, 115%; in the experiment on HS 578T breast, 115%; in the experiment on NCI/ADR-RES ovarian it was 107%.
For `CCCCn1c(C)nc2cc(Nc3nc(Cl)nc4nc[nH]c34)ccc21`, the growth is 78.9% in the experiment on SN12C renal; 64.6% in the experiment with UO-31 renal; 73.5% in the experiment with TK-10 renal; 85.8% in the experiment with ACHN renal; 76.1% in the experiment with CAKI-1 renal; 26% with A498 renal. Moreover, the growth in the experiment with CCRF-CEM leukemia was 78%; with MOLT-4 leukemia, 64%; in the experiment with SR leukemia it was 66.7%; with RPMI-8226 leukemia it was 65.4%; in the experiment with OVCAR-8 ovarian, 84.2%; with OVCAR-5 ovarian it was 80.6%. For the same molecule, the growth was 78.9% with OVCAR-4 ovarian; 80% with SK-OV-3 ovarian; 70.7% in the experiment on IGROV1 ovarian; 91.6% in the experiment on OVCAR-3 ovarian; 52.7% in the experiment with HS 578T breast; 94% in the experiment on NCI/ADR-RES ovarian.
